For 14 compounds, z-score results are on record in PubChem BioAssay.

Each structure is given as a SMILES string. Active and inactive are the calls of the source.

Assay [1] is described as follows: A549 cell viability effects, profiling panel, calcein-AM fluorescence, 48 h, basal (AID 1162). Conditions: higher = more signal.
Assay [2] can be described thus: adipocyte viability effects, profiling panel, cell-based, 3T3-L1 adipocytes, calcein-AM fluorescence, 48 h, basal (AID 1163). Particulars: 3T3-L1 adipocytes viability, higher = more signal.
The nature of assay [3]: HepG2 cell viability effects, profiling panel, calcein-AM fluorescence, 48 h, basal (AID 1164). Conditions: higher = more signal.
Assay [4] in a line: MM1S cell viability effects, profiling panel, calcein-AM fluorescence, 48 h, basal (AID 1165).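 Further: viability of MM1S multiple myeloma cells under basal unstimulated conditions.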 Particulars: higher = more signal.
Assay [5] in a line: basal RPMI8226 viability, no added stimulus, profiling panel, cell-based, calcein-AM fluorescence, 48 h, PK04 Diversity Set (AID 1166).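 Further: cells grown under basal conditions without added stimulus.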 Particulars: RPMI8226 myeloma viability, higher = more signal.
Assay [6] can be described thus: basal HepG2 mitochondrial membrane potential changes, profiling panel, cell-based, JC-1 fluorescence, 24 h, 100 nL compound (AID 1167). Conditions: higher = more signal.
The nature of assay [7]: basal 3T3-L1 adipocyte mitochondrial potential changes, profiling panel, cell-based, JC-1 fluorescence, 3T3-L1 adipocytes, 24 h, 100 nL compound (AID 1168). Conditions: JC-1 mitochondrial fluorescence, higher = more signal, called active from +8 up or from −8 down.
Assay [8] is described as follows: basal RPMI8226 mitochondrial membrane potential changes, profiling panel, cell-based, JC-1 fluorescence, 24 h, 100 nL compound (AID 1169). Particulars: RPMI8226 myeloma, JC-1 mitochondrial potential fluorescence, higher = more signal.
Assay [9] is described as follows: basal MM1S mitochondrial membrane potential changes, profiling panel, cell-based, JC-1 fluorescence, 24 h, 100 nL compound (AID 1170). Conditions: higher = more signal.
Assay [10] is described as follows: A549 lung cancer cell viability effects, profiling panel, resazurin fluorescence, 24 h, PK04 Diversity Set (AID 1171). Particulars: higher = more signal, called active from +8 up or from −8 down.
Further: test concentration not given here.

Turning to `C=CCN1C(=O)[C@]2(O[C@H](CCO)[C@@H]([Si](C)(C)c3ccc(OC)cc3)[C@@H]2C)c2cc(NC(=O)c3ccc(OC)cc3)ccc21`, the z-score in [1] is -3.78; in assay [2] it was -0.562; in assay [3] it was -4.65; in [4], -2.69; in assay [5] it was -4.38; in assay [6], -0.446. The z-score in [7] was 0.96 (inactive); in [8], -0.953; in assay [9], -2.2; in [10] it was -3.7 (inactive).
Regarding `CN1C(=O)C2C(C1=O)C1C=C(CCCO)C2C(C2CC2)N1Cc1cc2c(cc1Br)OCO2` (stereo not given), the z-score in assay [1] was -0.487; in assay [2] it was 0.337; in assay [3], -0.717; in assay [4] it was -0.172; in assay [5] it was -0.909; in [6], 0.435. Moreover, the z-score in [7] is -0.527 (inactive); in assay [8] it was 0.87; in assay [9] it was 0.859; in assay [10] it was -0.477 (inactive).
Turning to `COc1ccc([Si](C)(C)[C@H]2[C@H](CCO)O[C@@]3(C(=O)N(Cc4ccccc4)c4ccc(N5CCOC5=O)cc43)[C@@H]2C)cc1`, the z-score was -0.119 in assay [1]; -0.325 in assay [2]; -2.09 in assay [3]; -2.13 in assay [4]; -3.4 in [5]; -0.203 in assay [6]. The z-score in assay [7] was 0.69 (inactive); in [8], -1.11; in assay [9], -1.68; in assay [10], -1.94 (inactive).
Consider `C=C(C(=O)CC[C@@H](OC(=O)c1ccccc1-c1ccccc1C(=O)O)c1ccccc1OCCO)C(C)C`, for which the z-score in [1] is -0.0081; in assay [2], 0.707; in [3] it was -0.188; in assay [4], -2.67; in assay [5], -1.92; in [6], -1.1. For the same compound, the z-score in assay [7] was 0.758 (inactive); in assay [8] it was 0.0612; in [9] it was -0.281; in assay [10] it was 0.63 (inactive).
For the compound `Cc1ccc(S[C@]2(C(=O)NCC(C)C)CC(=O)N(C3Cc4ccccc4C3)[C@@H]2c2ccc(CO)cc2I)cc1`, the z-score in assay [1] is 0.168; in assay [2], -0.492; in assay [3] it was -0.455; in [4], -2.37; in assay [5], -2.6; in [6], -0.534. Besides, the z-score in [7] is -0.233 (inactive); in [8], -0.107; in [9] it was -1.76; in [10], -0.105 (inactive).
As for `CN1C(=O)C2C=CC(C(O)c3ccc(I)cc3)N(Nc3ccccc3)C2C1=O` (stereo not given), the z-score in assay [1] was -0.596; in [2], -0.0039; in assay [3], -0.268; in assay [4], -0.521; in assay [5], -0.0284; in assay [6], -1.07. For the same compound, the z-score in [7] was -1.09 (inactive); in assay [8], -0.177; in [9], 0.0807; in [10] it was -0.962 (inactive).
In the case of `CCCCC(=C=CC[C@H](O)c1ccc(OCCO)cc1)C[C@H](O)COCc1ccccc1`, the z-score in [1] is 0.218; in [2], 0.516; in [3] it was 0.528; in assay [4], -3.3; in assay [5], -0.565; in [6] it was -0.399. Moreover, the z-score was -0.379 (inactive) in [7], -0.0821 in assay [8], -0.244 in [9] and 0.449 (inactive) in assay [10].
For the compound `NC(=O)[C@H]1[C@@H]2C(=O)O[C@@H](c3ccccc3)[C@@H](c3ccccc3)N2[C@@H](c2ccc(O)cc2)[C@]12C(=O)Nc1ccccc12`, the z-score in assay [1] was -0.265; in assay [2] it was -0.712; in [3] it was 0.872; in [4], 0.519; in assay [5], -0.544; in [6], -0.288. In addition, the z-score was -0.243 (inactive) in [7], -0.309 in [8], -0.371 in [9] and -0.189 (inactive) in [10].
As for `C=CCNC(=O)[C@@H]1[C@H]2C(=O)O[C@H](c3ccccc3)[C@H](c3ccccc3)N2[C@H](c2ccc(OCCO)cc2)[C@@]12C(=O)N(C(=O)OCCOC)c1ccc(C#CCCO)cc12`, the z-score is 2.85 in assay [1]; 1.86 in [2]; 1.22 in [3]; 0.485 in assay [4]; 0.927 in assay [5]; -0.435 in assay [6]. Further, the z-score in assay [7] is 1.27 (inactive); in assay [8] it was -0.709; in [9] it was -1.07; in [10] it was -0.477 (inactive).
In the case of `CCOC(=O)C=Cc1cc(F)ccc1O`, the z-score was -1.13 in assay [1]; 0.749 in assay [2]; -0.714 in assay [3]; -0.633 in assay [4]; -1.39 in assay [5]; -1.19 in assay [6]. In addition, the z-score in assay [7] was -0.966 (inactive); in [8], 0.287; in assay [9], -0.0774; in assay [10], 0.0142 (inactive).
For the compound `CC1CC/C=C\[C@H]2OC34C=CCN(CCN5CCOCC5)C(=O)[C@H]3N(C(C)CO)C(=O)[C@@H]4C2C(=O)O1` (stereo not given in full), the z-score is 0.956 in [1]; -0.491 in assay [2]; 1.2 in [3]; 1.29 in assay [4]; -0.143 in assay [5]; 0.602 in [6]. For the same compound, the z-score in [7] is 0.225 (inactive); in [8], 0.0954; in assay [9], -0.722; in [10] it was -0.387 (inactive).
As to `C=C(COC)C(=O)CC[C@H](OC(C)=O)c1ccc(OCCO)cc1`, the z-score in [1] was -0.522; in assay [2], 1.72; in assay [3] it was -0.974; in [4] it was -2.6; in assay [5], -0.887; in assay [6], 0.692. The z-score in [7] was -0.213 (inactive); in assay [8] it was -0.0964; in assay [9], 1.3; in assay [10], 0.0933 (inactive).
For `COc1ccc(C#Cc2ccc3c(c2)[C@]2(C(=O)N3)[C@H](c3ccc(OCCO)cc3)N3[C@H](c4ccccc4)[C@H](c4ccccc4)OC(=O)[C@H]3[C@@H]2C(=O)N2CCc3cc(OC)c(OC)cc3C2)cc1`, the z-score in assay [1] is 0.0926; in assay [2], 0.485; in assay [3], 0.477; in assay [4] it was -1.25; in [5], 0.343; in [6], 0.37. The z-score in assay [7] was 3.73 (inactive); in assay [8], -1.23; in [9], -1.49; in assay [10] it was -0.0906 (inactive).
On to `O=C1[C@@]23C=C(Br)[C@H](C[C@@H]2COC3)[C@@]12CO2`, for which the z-score is -0.0321 in [1]; -1.05 in [2]; -0.493 in assay [3]; -2.27 in assay [4]; -1.1 in assay [5]; -1.73 in [6]. For the same compound, the z-score in assay [7] was 0.281 (inactive); in assay [8], -0.213; in assay [9], -0.809; in assay [10], -0.252 (inactive).
